# Measurements taken from publication PMC10812921, “Transcriptional Coactivator BOB1 (OBF1, OCA-B) Modulates the Specificity of DNA Recognition by the POU-Domain Factors OCT1 and OCT2 in a Monomeric Configuration”.
# Experiments:
# POU1 (OCT1 POU domain) = POU1 (OCT1 POU domain) (human, UniProt P14859 260-458); experiment: EMSA-SELEX-seq; no BOB1; 20 mM Tris-HCl pH 7.6, 140 mM NaCl, 10% glycerol, 0.5 mM EDTA, 0.05% Triton X-100, 0.1 mg/mL BSA, 0.1 mg/mL poly(dI-dC), 5 mM DTT, room temperature, 20 min; high values mean tight binding; conditions: protein: recombinant; dsDNA, one strand shown
# POU1 (OCT1 POU domain), sequence (P14859 260-458): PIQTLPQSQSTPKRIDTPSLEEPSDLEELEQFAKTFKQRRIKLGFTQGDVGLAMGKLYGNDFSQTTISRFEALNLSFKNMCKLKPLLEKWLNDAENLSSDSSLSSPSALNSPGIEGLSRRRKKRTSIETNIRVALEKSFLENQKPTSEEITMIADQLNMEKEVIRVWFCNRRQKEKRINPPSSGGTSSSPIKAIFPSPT
# Summary of the method: (§1)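 Binding preference is the percentage of sequenced 8-mers matching a motif pattern. Tagged POU-domain proteins expressed in E. coli BL21 were purified under denaturing conditions and renatured. For binding, 30 ng protein met 300 ng of a PCR-amplified double-stranded random 35-nt library, with or without 28 ng coactivator protein, in 20 μL Tris–HCl pH 7.6 binding buffer for 20 min at RT. Complex bands were cut from native 6% PAGE, eluted and PCR-amplified over four rounds, then Illumina-sequenced.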
# POU2 (OCT2 POU domain) = biological target: T1, POU2 (OCT2 POU domain) (human, UniProt P09086 175-386); experiment: as above; conditions: protein: recombinant; dsDNA, one strand shown
# T1 sequence: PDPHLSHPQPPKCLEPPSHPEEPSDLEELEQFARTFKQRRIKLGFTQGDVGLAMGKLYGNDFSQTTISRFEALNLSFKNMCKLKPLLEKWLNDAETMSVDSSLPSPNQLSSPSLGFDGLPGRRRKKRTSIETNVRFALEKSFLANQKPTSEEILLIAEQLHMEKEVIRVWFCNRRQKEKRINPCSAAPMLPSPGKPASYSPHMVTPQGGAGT
# Summary of the method: as §1
# [1] = biological target: POU1 (OCT1 POU domain);BOB1 (OBF1, OCA-B) (human;human, UniProt P14859;Q16633 260-458;1-256, |); experiment: EMSA-SELEX-seq; with BOB1 (ternary complex band); 20 mM Tris-HCl pH 7.6, 140 mM NaCl, 10% glycerol, 0.5 mM EDTA, 0.05% Triton X-100, 0.1 mg/mL BSA, 0.1 mg/mL poly(dI-dC), 5 mM DTT, room temperature, 20 min; high values mean tight binding; conditions: protein: recombinant;recombinant; copies: 1;1; dsDNA, one strand shown
# Summary of the method: as §1
# [2] = biological target: T2, POU2 (OCT2 POU domain);BOB1 (OBF1, OCA-B) (human;human, UniProt P09086;Q16633 175-386;1-256, |); experiment: as above; conditions: protein: recombinant;recombinant; copies: 1;1; dsDNA, one strand shown
# T2 sequence 1: T1 sequence
# T2 sequence 2: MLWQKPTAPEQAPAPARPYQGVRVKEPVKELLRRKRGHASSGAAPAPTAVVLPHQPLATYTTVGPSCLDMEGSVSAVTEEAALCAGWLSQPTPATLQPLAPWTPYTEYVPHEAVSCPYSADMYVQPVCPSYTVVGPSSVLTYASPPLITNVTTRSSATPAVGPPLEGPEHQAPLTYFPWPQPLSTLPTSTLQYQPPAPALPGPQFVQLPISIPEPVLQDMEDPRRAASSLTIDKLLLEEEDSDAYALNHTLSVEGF
# Summary of the method: as §1
Sequence,binding signal (POU1 (OCT1 POU domain)),binding signal (POU2 (OCT2 POU domain)),binding signal [1],binding signal [2]
ACACAAAT,0.116 % of ANNNNAAN 8-mers,0.0857 % of ANNNNAAN 8-mers,0.175 % of ANNNNAAN 8-mers,0.0916 % of ANNNNAAN 8-mers
ATATGAAC,0.0389 % of ANNNNAAN 8-mers,0.0495 % of ANNNNAAN 8-mers,0.03 % of ANNNNAAN 8-mers,0.0528 % of ANNNNAAN 8-mers
AGCGGAAC,0.0183 % of ANNNNAAN 8-mers,0.0224 % of ANNNNAAN 8-mers,0.0129 % of ANNNNAAN 8-mers,0.0157 % of ANNNNAAN 8-mers
AGTCCAAT,0.0385 % of ANNNNAAN 8-mers,0.0466 % of ANNNNAAN 8-mers,0.0421 % of ANNNNAAN 8-mers,0.0371 % of ANNNNAAN 8-mers
ATTAGAAA,0.0995 % of ANNNNAAN 8-mers,0.106 % of ANNNNAAN 8-mers,0.0738 % of ANNNNAAN 8-mers,0.0892 % of ANNNNAAN 8-mers
ATTAAAAG,0.149 % of ANNNNAAN 8-mers,0.171 % of ANNNNAAN 8-mers,0.115 % of ANNNNAAN 8-mers,0.102 % of ANNNNAAN 8-mers
AGGCTAAC,0.013 % of ANNNNAAN 8-mers,0.023 % of ANNNNAAN 8-mers,0.0191 % of ANNNNAAN 8-mers,0.0223 % of ANNNNAAN 8-mers
ATAGTAAT,0.116 % of ANNNNAAN 8-mers,0.148 % of ANNNNAAN 8-mers,0.0702 % of ANNNNAAN 8-mers,0.0867 % of ANNNNAAN 8-mers
ACAAAAAT,0.0938 % of ANNNNAAN 8-mers,0.0667 % of ANNNNAAN 8-mers,0.114 % of ANNNNAAN 8-mers,0.0768 % of ANNNNAAN 8-mers
ACTGGAAT,0.074 % of ANNNNAAN 8-mers,0.0765 % of ANNNNAAN 8-mers,0.0558 % of ANNNNAAN 8-mers,0.0817 % of ANNNNAAN 8-mers
AGTGCAAA,0.0873 % of ANNNNAAN 8-mers,0.0593 % of ANNNNAAN 8-mers,0.126 % of ANNNNAAN 8-mers,0.0743 % of ANNNNAAN 8-mers
AGTATAAT,0.192 % of ANNNNAAN 8-mers,0.289 % of ANNNNAAN 8-mers,0.0866 % of ANNNNAAN 8-mers,0.121 % of ANNNNAAN 8-mers
AGGGCAAA,0.0568 % of ANNNNAAN 8-mers,0.0466 % of ANNNNAAN 8-mers,0.0675 % of ANNNNAAN 8-mers,0.0462 % of ANNNNAAN 8-mers
AGCGCAAT,0.0278 % of ANNNNAAN 8-mers,0.0368 % of ANNNNAAN 8-mers,0.0258 % of ANNNNAAN 8-mers,0.0297 % of ANNNNAAN 8-mers
ATCGAAAT,0.0694 % of ANNNNAAN 8-mers,0.0633 % of ANNNNAAN 8-mers,0.0777 % of ANNNNAAN 8-mers,0.0512 % of ANNNNAAN 8-mers
AATGGAAC,0.0439 % of ANNNNAAN 8-mers,0.0466 % of ANNNNAAN 8-mers,0.0449 % of ANNNNAAN 8-mers,0.0528 % of ANNNNAAN 8-mers
AGAGTAAA,0.0564 % of ANNNNAAN 8-mers,0.0386 % of ANNNNAAN 8-mers,0.0605 % of ANNNNAAN 8-mers,0.0512 % of ANNNNAAN 8-mers
ATAAAAAA,0.0995 % of ANNNNAAN 8-mers,0.1 % of ANNNNAAN 8-mers,0.0823 % of ANNNNAAN 8-mers,0.0801 % of ANNNNAAN 8-mers
ATCCGAAT,0.0542 % of ANNNNAAN 8-mers,0.0748 % of ANNNNAAN 8-mers,0.0496 % of ANNNNAAN 8-mers,0.066 % of ANNNNAAN 8-mers
ACCAAAAA,0.0336 % of ANNNNAAN 8-mers,0.0328 % of ANNNNAAN 8-mers,0.0425 % of ANNNNAAN 8-mers,0.0256 % of ANNNNAAN 8-mers
ATCCCAAG,0.0172 % of ANNNNAAN 8-mers,0.0167 % of ANNNNAAN 8-mers,0.0246 % of ANNNNAAN 8-mers,0.0198 % of ANNNNAAN 8-mers
AGGCGAAG,0.024 % of ANNNNAAN 8-mers,0.0305 % of ANNNNAAN 8-mers,0.0242 % of ANNNNAAN 8-mers,0.0297 % of ANNNNAAN 8-mers
ACGCGAAC,0.0103 % of ANNNNAAN 8-mers,0.0121 % of ANNNNAAN 8-mers,0.0109 % of ANNNNAAN 8-mers,0.0165 % of ANNNNAAN 8-mers
AGTCGAAC,0.0221 % of ANNNNAAN 8-mers,0.0224 % of ANNNNAAN 8-mers,0.0199 % of ANNNNAAN 8-mers,0.0239 % of ANNNNAAN 8-mers
AATTCAAC,0.069 % of ANNNNAAN 8-mers,0.0708 % of ANNNNAAN 8-mers,0.0589 % of ANNNNAAN 8-mers,0.0512 % of ANNNNAAN 8-mers
ACATGAAG,0.0378 % of ANNNNAAN 8-mers,0.0449 % of ANNNNAAN 8-mers,0.03 % of ANNNNAAN 8-mers,0.0355 % of ANNNNAAN 8-mers
AAACAAAA,0.156 % of ANNNNAAN 8-mers,0.115 % of ANNNNAAN 8-mers,0.256 % of ANNNNAAN 8-mers,0.14 % of ANNNNAAN 8-mers
ACTGTAAA,0.0404 % of ANNNNAAN 8-mers,0.042 % of ANNNNAAN 8-mers,0.0406 % of ANNNNAAN 8-mers,0.0388 % of ANNNNAAN 8-mers
AATACAAT,0.0797 % of ANNNNAAN 8-mers,0.107 % of ANNNNAAN 8-mers,0.0663 % of ANNNNAAN 8-mers,0.0982 % of ANNNNAAN 8-mers
ACCATAAG,0.0324 % of ANNNNAAN 8-mers,0.0414 % of ANNNNAAN 8-mers,0.0238 % of ANNNNAAN 8-mers,0.0248 % of ANNNNAAN 8-mers
